Several values for one entry are separate records, joined by “and”; a condition that tells them apart may be missing. Equal entries are not always repeated. Records with an inconclusive call do not appear. A structure can be active in one record and inactive in another. Activity calls are given as the source filed them. How the source made its calls, unless noted: active means hit-call score of the fitted dose curve at least 0.9, where 1 is the maximum; inactive means score below 0.9.
What was measured:
[1] = CCTE_Shafer_MEA_dev_mutual_information_norm: CCTE's Neural Network Formation Assay for Mutual Information Normalization, Shafer Lab (AID 2284091);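 on AC50: mutual information between electrodes summarised as area under curve across four recording days; potency is for a decrease in mutual information relative to DMSO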
In short: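 Shared information across electrodes, tracked on days 5, 7, 9 and 12 of network development and collapsed as trapezoidal area under the curve. Rat cortical cultures were treated continuously from plating, with treatment renewed at feeds on DIV 5 and 9; DMSO baseline, negative-direction fit.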

[2] = CCTE_Shafer_MEA_dev_correlation_coefficient_mean: CCTE's Neural Network Formation Assay for Mean Correlation Coefficient, Shafer Lab (AID 2284093);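 on AC50: well mean pairwise spike train correlation integrated as AUC over recording days 5 to 12; potency fitted for loss of correlation relative to DMSO vehicle wells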
In short: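 Read-out: well-mean correlation coefficient of spike trains between electrode pairs, collapsed over four recording days as trapezoidal area-under-the-curve. Developing rat cortical neuron networks grown on MEAs received test chemical continuously from plating.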

[3] = BSK_BT_PBMCCytotoxicity: PBMC Cytotoxicity Assessment in the BioMAP Diversity Plus: BT Assay (AID 2284225); details: primary human B cells with PBMC;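 further: PBMC viability measured by Alamar Blue dye reduction fluorescence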
In short: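 Viability by Alamar Blue reduction (6 h, ex/em 546/580 nm) after 90 h culture of SEB/TSST-1-activated PBMC (20 ng/mL each) given compound 1 h before activation. DMSO served as baseline for curve fitting.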

[4] = read-out: Secreted IgG (sIgG), gene 3500; assay: BSK_BT_sIgG: BioMAP Diversity Plus: BT Assay for Secreted IgG (sIgG) Biomarker Activity (AID 2284226); details: primary human B cells with PBMC
In short: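 ELISA quantitation of secreted IgG from human B cells co-cultured with PBMC, sampled 24 h post-dosing. Values fitted relative to DMSO vehicle as baseline, positive fitting direction.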

[5] = BSK_BT_Bcell_Proliferation: Viability Assessment in the BioMAP Diversity Plus: BT Assay for B cell Proliferation (AID 2284227); details: primary human B cells with PBMC
In short: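 SRB-based protein staining (0.1% SRB after 10% TCA fixation, 560 nm) quantifies proliferation in human B cells co-cultured with PBMC, 72 h post-dosing, with signal gain scored relative to DMSO negative control.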

[6] = read-out: Interleukin 6 (IL6), IL6 (gene 3569); assay: BSK_BT_xIL6: BioMAP Diversity Plus: BT Assay for Interleukin 6 (IL6) Biomarker Activity (AID 2284228); details: primary human B cells with PBMC
In short: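 Human B cell plus PBMC co-culture exposed to test chemical for 24 h; secreted IL-6 quantified by Luminex xMAP bead assay. Activity fitted in the positive direction against DMSO as negative control and baseline.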

[7] = read-out: Interleukin 17A (IL17A), IL17A (gene 3605); assay: BSK_BT_xIL17A: BioMAP Diversity Plus: BT Assay for Interleukin 17A (IL17A) Biomarker Activity (AID 2284229); details: primary human B cells with PBMC
In short: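 B cells co-cultured with PBMC were exposed to test chemicals, and secreted IL-17A was quantified 24 h after dosing by Luminex xMAP bead immunoassay. Activity was fitted in the gain direction against DMSO as baseline.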

[8] = read-out: Tumor necrosis factor (Homo sapiens) (UniProt P01375); assay: BSK_BT_xTNFa: BioMAP Diversity Plus: BT Assay for Tumor necrosis factor alpha (TNF-alpha) Biomarker Activity (AID 2284230); details: primary human B cells with PBMC
In short: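 Compounds were added to a B cell plus PBMC co-culture, and after 24 h secreted TNF-alpha was quantified with Luminex xMAP technology, with responses fitted upward from the DMSO control.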

[9] = read-out: Vascular cell adhesion molecule 1 (VCAM1), VCAM1 (gene 7412); assay: BSK_MyoF_VCAM1: BioMAP Diversity Plus: MyoF Assay for Vascular cell adhesion molecule 1 (VCAM1) Biomarker Activity (AID 2284231); details: primary human lung fibroblasts
In short: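 Primary human lung fibroblasts were dosed with test chemical for 24 h, then cell-surface VCAM-1 was measured by ELISA. Activity was fitted in the positive direction against DMSO as negative control and baseline.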

[10] = read-out: Collagen I, COL1A1 (gene 1277); assay: BSK_MyoF_CollagenI: BioMAP Diversity Plus: MyoF Assay for Collagen I Biomarker Activity (AID 2284238); details: primary human lung fibroblasts
In short: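 Human lung fibroblasts were exposed to test chemical for 24 h, then Collagen I was quantified by ELISA. Activity was fitted in the increasing direction against DMSO as the negative control and baseline.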

[11] = read-out: Collagen III, COL3A1 (gene 1281); assay: BSK_MyoF_CollagenIII: BioMAP Diversity Plus: MyoF Assay for Collagen III Biomarker Activity (AID 2284239); details: primary human lung fibroblasts
In short: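 Human lung fibroblasts were dosed with chemicals and, 24 hours later, collagen III was measured by ELISA. Activity was fitted in the positive direction against the DMSO negative-control baseline.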

[12] = read-out: Interleukin 17F (IL17F), IL17F (gene 112744); assay: BSK_BT_xIL17F: BioMAP Diversity Plus: BT Assay for Interleukin 17F (IL17F) Biomarker Activity (AID 2284243); details: primary human B cells with PBMC
In short: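 B cell/PBMC co-culture (human primary), 24 h compound exposure; sIL-17F by Luminex xMAP; gain-of-signal fit vs DMSO baseline.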

[13] = read-out: Actin alpha 1 (ACTA1), ACTA1 (gene 58); assay: BSK_MyoF_ACTA1: BioMAP Diversity Plus: MyoF Assay for Actin alpha 1 (ACTA1) Biomarker Activity (AID 2284244); details: primary human lung fibroblasts
In short: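 alpha-SMA levels read by ELISA against DMSO baseline, 24 h post-dose, in primary human lung fibroblasts. Parallel cultures stained with 0.1% SRB after 10% TCA fixation (560 nm) to flag overt cytotoxicity.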

[14] = read-out: Interleukin 2 (IL2), IL2 (gene 3558); assay: BSK_BT_xIL2: BioMAP Diversity Plus: BT Assay for Interleukin 2 (IL2) Biomarker Activity (AID 2284245); details: primary human B cells with PBMC
In short: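 Secreted IL-2 was read by Luminex xMAP from B cells co-cultured with PBMC (human primary) 24 h post-dosing; activity was analysed as gain of signal relative to DMSO vehicle.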

[15] = read-out: Basic fibroblast growth factor (bFGF), FGF2 (gene 2247); assay: BSK_MyoF_bFGF: BioMAP Diversity Plus: MyoF Assay for Basic fibroblast growth factor (bFGF) Biomarker Activity (AID 2284246); details: primary human lung fibroblasts
In short: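 bFGF was measured by ELISA in primary human lung fibroblasts 24 h after chemical addition. Signal was analysed as positive-direction change relative to DMSO baseline.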

[16] = read-out: Collagen IV, COL4A1 (gene 1282); assay: BSK_MyoF_CollagenIV: BioMAP Diversity Plus: MyoF Assay for Collagen IV Biomarker Activity (AID 2284247); details: primary human lung fibroblasts
In short: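 Collagen IV quantified by ELISA in human lung fibroblast cultures 24 h after chemical treatment, with DMSO as baseline. Parallel SRB staining (0.1% SRB after TCA fixation, 560 nm) flags overt cytotoxicity.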

[17] = read-out: Monokine induced gamma interferon (MIG), CXCL9 (gene 4283); assay: BSK_KF3CT_MIG: BioMAP Diversity Plus: KF3CT Assay for Monokine induced gamma interferon (MIG) Biomarker Activity (AID 2284248); details: primary human keratinocytes with fibroblasts
In short: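 Human keratinocyte plus foreskin fibroblast primary co-culture dosed with test chemical for 24 h; MIG level measured by ELISA and fitted in the positive direction against DMSO as baseline.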

[18] = CCTE_Mundy_HCI_hNP1_Pro_ResponderAvgInten: CCTE's Proliferation Assay in human neuroprogenitor cells, Mundy Lab (AID 2284224; active means hit-call score of the fitted dose curve at least 0.9, where 1 is the maximum)
In short: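 Proliferation was scored as BrdU labelling intensity in human neural progenitors derived from WA09 embryonic cells, measured 26.25 hours after chemical dosing. Activity was fitted relative to DMSO.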

[19] = CCTE_Mundy_HCI_hNP1_Casp3_7: CCTE's Caspase-Glo 3/7 Assay in human neuroprogenitor cells for Apoptosis, Mundy Lab (AID 2284240)
In short: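 Apoptosis is scored by activated caspase-3/7 luminescence in WA09-derived neural progenitor cells, measured 26.5 h after chemical dosing. Values represent gain of signal relative to DMSO vehicle.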

[20] = CCTE_Mundy_HCI_hNP1_CellTiter: CCTE's Cell Titer-Glo 2 Assay in human neuroprogenitor cells for Viability, Mundy Lab (AID 2284241; active means hit-call score of the fitted dose curve at least 0.9, where 1 is the maximum)
In short: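 Human neural progenitor cells (hNP1, WA09-derived) were plated on poly-L-ornithine/laminin and grown 40 to 44 hours at 37 °C, 5% CO2 before chemical addition. Twenty-four hours later, ATP was measured by CellTiter-Glo luminescence; loss of signal versus DMSO indicates reduced viability.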

Measured: AC50

Tumor necrosis factor (Homo sapiens), sequence (P01375 whole entry, looked up): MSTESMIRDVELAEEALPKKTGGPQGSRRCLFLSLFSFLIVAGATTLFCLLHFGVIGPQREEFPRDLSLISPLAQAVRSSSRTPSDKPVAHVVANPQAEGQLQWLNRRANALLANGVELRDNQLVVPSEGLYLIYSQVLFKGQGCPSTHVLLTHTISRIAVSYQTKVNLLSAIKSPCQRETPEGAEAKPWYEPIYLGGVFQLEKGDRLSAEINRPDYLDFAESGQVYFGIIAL

OCC(F)(F)C(F)(F)C(F)(F)CO
not listed: [18] | [19] | [20]
inactive: all other assays above

C=CC(=O)OCC(F)(F)C(F)(F)C(F)(F)COC(=O)C=C
inactive: [18] | [19] | [20] | [16]
active: [1] 1.73 µM | [2] 8.13 µM | [3] 9.5 µM and 8.85 µM | [4] 6.41 µM and 7.8 µM | [5] 9.4 µM and 9.64 µM | [7] 8.47 µM and 6.45 µM | [8] 8.9 µM and 9.3 µM | [9] 9.52 µM and 9.72 µM | [10] 9.95 µM and 11.1 µM | [11] 13.9 µM and 14.7 µM | [12] 2.89 µM and 3.25 µM | [13] 8.23 µM and 4.42 µM | [14] 9.03 µM and 9.56 µM | [15] 15.9 µM and 14.7 µM | [17] 23.2 µM and 22.2 µM

O=S(=O)(OCC(F)(F)F)C(F)(F)C(F)(F)C(F)(F)C(F)(F)F
active: [3] 8.88 µM | [8] 3.48 µM
inactive: [3] | [4] | [5] | [7] | [8] | [9] | [10] | [11] | [12] | [13] | [14] | [15] | [17]

CC(C)CCCC(C)CCO (configuration not stated)
active: [9] 29.9 µM | [10] 31.6 µM | [11] 35.3 µM | [13] 30.9 µM
inactive: [3] | [4] | [5] | [6] | [7] | [8] | [12] | [14] | [15]

O=C(O)CCC(F)(F)C(F)(F)C(F)(F)F
not listed: [1] | [2] | [16] | [18]
inactive: all other assays above

O=C(O)C(F)(F)C(F)(F)C(F)(F)OC(F)(F)F
not listed: [6] | [16] | [18]
inactive: all other assays above

Source: PubChem BioAssay (EPA / NIEHS)
